Screening results: PubChem BioAssay, several laboratories
CF NFkB block – inhibitors of cystic fibrosis induced NF-kB; AID 588850; 360,000 tested, 0.86% active; KKLEB NF-kB-GFP reporter, PAF-induced, GFP fluorescence overnight; inhibition, % at 5 µM;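 active means at least 50% inhibition at 5 µM, scaled per plate between neutral and stimulator controls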;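 further: PAF is a Pseudomonas aeruginosa culture filtrate used as stimulus; plate controls were PAF-stimulated DMSO wells for no effect and unstimulated DMSO wells for full effect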
EWS-Fli inh – blocks EWS/Fli oncoprotein-driven transcription | A673 NR0B1-luciferase reporter, viability-normalised | inhibition, % at 12.6 µM | 350,000 tested, 0.67% active;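 active means mean inhibition of at least 50% after viability correction, with every replicate also passing that limit; inconclusive means mean reaches 50% but only one of two replicates passes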;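 further: firefly luciferase signal divided by Alamar Blue viability fluorescence both relative to DMSO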
Shn3 inh set2 – reduces Shn3 3'UTR luciferase signal in osteoblasts. Clone20 osteoblast Shn3 3'UTR firefly luciferase, 24 h. inhibition, % at 12.5 µM. 360,000 tested, 0.52% active. AID 588674;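 active means mean inhibition of at least 75% with every replicate also reaching 75%; inconclusive means mean inhibition at least 75% but some replicate below; inactive means mean inhibition below 75%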;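 further: 0% = median of neutral control wells and 100% = pilot-screen positive control compound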
KKLEB tox – CF airway cell cytotoxicity counter-screen; 360,000 tested, 0.36% active; activity change (cytotoxicity), % at 5 µM; KKLEB CF airway cells viability, ATPlite luminescence, overnight; active compounds read low; cells stimulated with P. aeruginosa culture filtrate; AID 602141;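 active means corrected activity change at or below -50% at 5 µM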
LGR2 antag – blocks bursicon-induced cAMP signaling via Drosophila LGR2; HEK293 LGR2, CRE-luciferase, bursicon-stimulated, 4 h; 380,000 tested, 0.35% active; inhibition, % at 9.99 µM;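 active means drop in luminescence signal, shown as inhibition above about 50% in the replicate tests, limit read from the data, passing the limit was not always enough; inconclusive means probably only some replicates passing the limit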;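 further: agonist challenge used bursicon conditioned medium at about half maximal strength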
PAX8 inh HTS – lowers PAX8-driven luciferase in RMG-I cells | RMG-I TPO-luciferase reporter, SteadyGlo, 24 h | inhibition, % at 12.6 µM | 360,000 tested, 1.2% active | AID 652154;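 active means mean replicate inhibition at least 60% with every replicate also reaching 60%; inconclusive means only one of the two criteria is met; inactive means mean below 60% and not all replicates reaching 60%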;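 further: luciferase light reporting Pax8 driven TPO promoter activity; plate controls were median of neutral control wells for no effect and mitoxantrone controls for full effect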
CF NFkB conf – CF NF-kB inhibition confirmation, single concentration; shares compounds with CF NFkB block; KKLEB CF airway cells, PAF-induced NF-kB-GFP fluorescence, overnight; inhibition, % at 5 µM; 1,300 tested, 64% active; in the data active means inhibition above about 40%;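 further: stimulus PAF is a Pseudomonas aeruginosa filtrate and not platelet activating factor; plate controls were DMSO wells with stimulus for no effect and unstimulated DMSO wells for full effect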
Starred values were filed as active, the others as inactive; u = inconclusive; x = no result shown. Most compounds without a hit are left out; they make up all but 2% or so of the library.

SMILES	CF NFkB block	EWS-Fli inh	Shn3 inh set2	KKLEB tox	LGR2 antag	PAX8 inh HTS	CF NFkB conf
COc1ccc(OC)c(-c2nnc3n2N=C(c2ccc(OC)c(OCC4CC4)c2)CS3)c1	60.4*	x	6.0	6.9	x	x	84.2*
Cn1cnc(S(=O)(=O)N2C[C@H](O)COC[C@H]3O[C@@H](CC(=O)N4CCN(c5ccccc5)CC4)CC[C@@H]32)c1	x	-8.0	x	x	-14.1	4.7	x
COc1ccc(C2=Nn3c(nnc3-c3ccccc3OC)SC2)cc1OC1CCOC1 (centres undefined)	58.3*	36.0	11.9	-2.9	-0.2	68.3*	81.3*
COc1ccccc1-c1ccc2n(c1=O)C[C@@H]1[C@@H](CO)[C@H](C(=O)NCc3ccccn3)[C@H]2N1C	x	-5.3	x	x	-0.4	-16.6	x
Cc1ccc2c(c1)C(=O)C(=O)N2Cc1ccc(C(F)(F)F)cc1	55.0*	6.2	-0.9	-18.2	14.7	32.2	71.9*
CCC(=O)N1C[C@H](C)[C@H](OC)CN(C)C(=O)c2cc(NS(C)(=O)=O)ccc2OC[C@H]1C	x	1.3	x	x	1.7	x	x
O=c1c(Cl)c(Cl)cnn1Cc1nnc(-c2ccccc2Br)o1	83.8*	46.3	77.6	-24.8	103.4*	97.8*	44.5*
NNC(=O)c1ccc(N2CCc3ccccc32)c([N+](=O)[O-])c1	-26.1	-14.7	-11.7	8.0	14.1	-17.5	x
CCN(C(=O)c1cc(S(=O)(=O)N2CCCCC2)c[nH]1)c1ccc(OC)cc1	50.4*	-5.6	9.6	-11.9	12.1	-31.9	45.8*
COC(=O)C1=C(C)NC(C)=C(C(=O)OC)C1c1ccc(-c2cccc([N+](=O)[O-])c2)o1	11.4	0.4	4.5	7.5	-5.7	43.0	x
C[C@@H]1CN([C@@H](C)CO)S(=O)(=O)c2ccc(C3=CCCCC3)cc2O[C@@H]1CN(C)C(=O)Cc1ccccc1	x	21.6	x	x	7.9	x	x
CS(=O)(=O)c1ccc2nc(NC(=O)CCS(=O)(=O)c3ccccc3)sc2c1	75.1*	0.8	9.5	0.3	21.9	18.2	63.6*
CC(C)Cn1c(SC(C)C(=O)Nc2ccc3c(c2)OCCO3)nc2ccccc2c1=O (centres undefined)	2.6	x	9.9	16.6	x	x	x
OCCN(CCO)c1ccc2ccccc2c1	-7.5	-10.5	11.2	-6.3	20.5	4.8	x
Cc1ccc(-n2cc(-c3ccccc3)c3c(N4CCOCC4)ncnc32)cc1	84.5*	-3.6	-31.8	-16.8	6.7	20.5	87.1*
CC(C)NC(=O)Nc1ccc2c(c1)C(=O)N([C@@H](C)CO)C[C@H](C)[C@@H](CN(C)C(=O)NC1CCCCC1)O2	x	x	x	x	-14.1	-15.3	x
C[C@@H]1CN([C@@H](C)CO)C(=O)Cc2cc(NC(=O)Cc3ccccc3)ccc2O[C@@H]1CN(C)CC1CC1	x	6.0	x	x	9.6	4.2	x
COc1ccc2cc3c(N)nn(C(=O)c4ccccc4[N+](=O)[O-])c3nc2c1	70.8*	-16.3	13.5	-28.1	x	-18.5	93.3*
CCOC(=O)CS(=O)(=O)c1nc(-c2ccccc2)cc(C(F)(F)F)n1	78.7*	x	97.4*	-21.4	x	x	59.5*
CN(C)C=Nc1c(C(=O)c2ccccc2)sc2nccc(N(C)C)c12	52.8*	-14.8	-15.8	-3.6	6.5	-118.0	56.6*
O=C(Nc1cccc(Cl)c1)N[C@@H]1CC[C@@H](CCNC(=O)C2CCCCC2)O[C@H]1CO	x	-7.0	x	x	1.8	10.2	x
O=C(NC[C@@H]1[C@H](c2ccccc2)[C@H](CO)N1Cc1ccccn1)C1CCCC1	x	8.6	x	x	3.3	9.8	x
CC(=O)c1sc(NC(=O)CCS(=O)(=O)c2ccc(Cl)cc2)nc1C	55.5*	5.9	-21.0	4.0	-6.4	89.3*	40.1*
CO[C@H]1CN(C)C(=O)c2ccc(NC(=O)Nc3c(C)noc3C)cc2OC[C@H](C)N(C)C[C@@H]1C	x	5.9	x	x	4.8	-10.5	x
Oc1c(C(Nc2ccccn2)c2ccccn2)ccc2cccnc12 (centres undefined)	-4.5	x	84.1	-15.5	8.4	37.0	x
SMILES	CF NFkB block	EWS-Fli inh	Shn3 inh set2	KKLEB tox	LGR2 antag	PAX8 inh HTS	CF NFkB conf
c1cnc2ccc(-n3ccnc3)cc2c1	55.2*	-16.9	0.2	-27.0	-5.9	-17.9	48.7*
COc1ccc(-c2c[n+]3c(n2-c2ccccc2)CCCCC3)cc1	3.3	17.0	80.1	-0.5	7.5	55.9	x
Cc1ccnc(Nc2nc(-c3sc(C)nc3C)cs2)c1	55.2*	-30.3	-20.8	-17.2	77.9*	-138.4	91.2*
CCOC(=O)c1c(C)[nH]c(C(=O)N/N=C/c2ccc(Br)cc2)c1C	56.4*	x	8.0	-31.3	-16.9	27.6	79.4*
CC(C)NC(=O)Nc1ccc2c(c1)C(=O)N([C@@H](C)CO)C[C@@H](C)[C@@H](CN(C)S(=O)(=O)c1ccc(Cl)cc1)OCCCC[C@H](C)O2	x	-16.2	x	x	5.4	-12.7	x
C[C@@H]1CN([C@H](C)CO)C(=O)c2ccccc2-c2ccccc2CO[C@H]1CN(C)C(=O)[C@@H](Cc1ccccc1)N(C)C	x	0.3	x	x	-8.2	3.0	x
COc1ccccc1/C=C/C1(C(=O)NC2CCCC2)CC(=O)N1c1ccc(C)cc1 (centres undefined)	25.7	x	0.3	-18.3	x	30.7	x
O=C(Nc1ccc2ccccc2c1)c1ccccc1O	51.6*	26.1	-13.2	-17.6	76.2*	-13.6	78.7*
CCn1c(SC)nc2cc(S(=O)(=O)N3CCCCC3)ccc21	52.5*	12.3	0.3	-8.4	-18.6	13.8	41.2*
CC(C)(CO)CNc1ccn2nccc2n1	52.6*	-10.5	18.7	1.1	15.1	-28.9	60.5*
Cc1ccc(S(=O)(=O)N2C[C@@H](O)COC[C@H]3O[C@H](CC(=O)NCC4CCCCC4)CC[C@@H]32)cc1	x	2.5	x	x	-0.5	11.4	x
c1ccc(-c2sc3ccccc3c2-c2ccc(OCCN3CCCC3)cc2)cc1	52.4*	44.9	-2.9	-41.5	-19.6	-6.0	-5.2
Cc1nc([N+](=O)[O-])c(Br)n1CC(=O)c1ccc(Br)cc1	53.4*	x	36.2	-41.8	x	40.0	10.9
N#C[C@@H]1[C@@H](c2ccc(C#Cc3cccc(F)c3)cc2)[C@H](CO)N1C(=O)C1CC1	x	-14.2	x	x	-12.7	2.6	x
CC(=O)Nc1ccc(NC(=O)c2cccc(C(=O)OC(C)C)n2)cc1	-1.4	x	0.6	5.1	x	0.9	x
Cc1ccc(S(=O)(=O)N[C@@H]2C=C[C@@H](CC(=O)NCc3ccncn3)O[C@@H]2CO)cc1	x	-28.6	x	x	-12.6	6.9	x
CN(Cc1ccccc1)c1nc(-c2ccc([N+](=O)[O-])cc2)nc2ccccc12	11.6	x	24.1	-7.6	x	x	x
COc1ccc(NC(=O)c2ccc([N+](=O)[O-])o2)cc1	50.9*	-26.8	9.1	-11.2	-24.8	76.3*	34.2
